High-throughput results from PubChem BioAssay.
In the library only some 3.5% were active in any assay of this set; here they are far more common.
GPR151 ag – human GPR151 activation; Q8TDV0; PathHunter beta-arrestin GPR151 cells, luminescence; activation, % at 11.2 µM; actives 1% (n = 650,000); AID 1508602; in the data active = activation above about 4.9%
Target sequence (Q8TDV0 whole entry, looked up): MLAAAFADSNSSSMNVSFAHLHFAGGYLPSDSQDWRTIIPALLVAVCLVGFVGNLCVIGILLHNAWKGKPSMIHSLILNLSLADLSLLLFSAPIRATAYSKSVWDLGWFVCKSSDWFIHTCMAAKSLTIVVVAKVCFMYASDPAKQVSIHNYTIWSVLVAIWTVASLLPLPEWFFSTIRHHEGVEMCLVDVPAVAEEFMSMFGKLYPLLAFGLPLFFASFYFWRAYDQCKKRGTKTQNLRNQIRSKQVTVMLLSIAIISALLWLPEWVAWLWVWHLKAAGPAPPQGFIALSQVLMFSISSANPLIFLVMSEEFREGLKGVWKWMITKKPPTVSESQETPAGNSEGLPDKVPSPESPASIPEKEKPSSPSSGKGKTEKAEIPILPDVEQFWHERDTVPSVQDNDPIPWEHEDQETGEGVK
TEAD-YAP block – TEAD-YAP interaction inhibition | inhibition, % at 9.12 µM | actives 1.4% (n = 640,000) | HEK-TIYL cells, TEAD-Gal4/YAP UAS-luciferase luminescence | AID 1259422; in the data active = inhibition above about 32%
MITF inh – inhibitors of human MITF. O75030. AlphaScreen MITF homodimerization, bead proximity signal. inhibition, % at 2.6 µM. actives 0.91% (n = 650,000). AID 1259374; in the data active = inhibition above about 50%
FBW7 activator – human FBW7 E3 ligase activation, primary screen; actives 0.13% (n = 650,000); Q969H0; normalized activity (activation), % at 26.1 µM; AlphaScreen FBW7–phospho-cyclin E peptide binding, activator screen; in the data active = normalized activity above about 1.9%;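 also: purified mutant Fbw7 with reduced substrate affinity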
GPR151 confirm – human GPR151 activation, confirmation screen; 6,700 tested, under 10 active; shares compounds with GPR151 ag; GPR151 PathHunter beta-arrestin cells, luminescence, 90 min; % of EA-reagent control over plate median; activation, % at 11.2 µM;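 active = mean percent activation across replicates above the confirmation screen cutoff of 4.91%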
GPR119 ag – activates human GPR119 in a GPR151 counter-screen | shares compounds with GPR151 ag | GPR119 PathHunter beta-arrestin cells, luminescence, 90 min; 0 = compound-well median, 100 = enzyme-acceptor control | activation, % at 11.2 µM | actives 0.3% (n = 6,700);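 active = mean percent activation in the counterscreen above 29.09%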;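 also: counterscreen on off-target GPR119 to flag nonselective hits from the GPR151 activator screen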
Numbers stand for hits; n = inactive; x = no result shown; ! = a repeat was not active.

SMILES	GPR151 ag	TEAD-YAP block	MITF inh	FBW7 activator	GPR151 confirm	GPR119 ag
Clc1ccc(CSc2ncnc3nc[nH]c23)cc1	6.6	n	n	n	n	n
O=C(C1CC1)N1CCC(O)(c2ccccn2)CC1	n	n	n	n	x	x
CC(C)(C)NS(=O)(=O)c1ccc(F)cc1	n	n	n	n	x	x
O=C(NCCN1CCN(Cc2ccc(Br)cc2)CC1)C(=O)Nc1ccc(Cl)cc1	n	n	n	n	x	x
CC(C)(C)c1ccc(C(=O)Nc2c3c(nn2C(C)(C)C)CSC3)cc1	n	n	n	n	x	x
O=C1CCCCN1c1cccc(NS(=O)(=O)c2cc(F)ccc2F)c1	7.1	n	n	n	n	n
Cc1c(C(=O)NCc2ccccn2)sc2ncnc(N3CCN(c4ccccn4)CC3)c12	n	n	n	n	x	x
O=C(c1cccc(Cl)c1)N1CCN(Cc2c[nH]c3ccccc23)CC1	n	n	n	n	x	x
CCCCOC(=O)COc1ccc2c(CCC)cc(=O)oc2c1	n	n	n	n	x	x
CCN(CC)C(=O)Cn1c(=O)n(-c2ccc(C)cc2)c(=O)c2oc3ccccc3c21	5.2	n	n	n	n	n
CC1CCCCN1c1ncnc2c(-c3ccc([N+](=O)[O-])cc3)nsc12 (stereo not drawn)	n	n	n	n	x	x
CCCNC(=O)c1ccnc(NCCCN2CCCC2=O)c1	8.2	n	n	n	n	n
NC(=O)COc1ccc(/C=N/NC(=O)c2ccc(CN3CCOCC3)cc2)cc1	5.7	n	n	n	n	n
Cc1cc(C)n(CC(C)N2CCC(n3nccc3NC(=O)CCCc3ccccc3)CC2)n1 (stereo not drawn)	7.2	n	n	n	n	n
CCCCC1CN(CCC(=O)NCc2c(C)nn(CC)c2C)Cc2ccccc2O1 (stereo not drawn)	7.5	n	n	n	n	n
COC(=O)Cc1c(C)c2ccc(OC(=O)c3ccco3)cc2oc1=O	9.0	n	n	n	n	n
COc1ccc(/C=C/C(=O)N2c3ccccc3-c3c(ssc3=S)C2(C)C)cc1	n	n	n	n	x	x
CC1CCN(C(=O)C2=CC(c3cccs3)=NS(=O)(=O)N2C)CC1	5.4	n	n	n	n	n
Clc1ccccc1C(c1ccccc1)(c1ccccc1)n1ccnc1	6.9!	n	n	n	n	n
Cc1ccc(C(=O)N/C(=C/c2ccco2)C(=O)Nc2ccc(C)cc2C)cc1	5.1	n	n	n	n	n
Cc1csc(NC(=O)CSc2nc(-c3ccco3)nc3c2c(=O)n(C)c(=O)n3C)n1	6.6	n	n	n	n	n
COc1cccc(/C=N/NC(=O)CNc2cccc(Cl)c2)c1O	7.2	n	n	n	n	n
CCOC(=O)N1CCN(C(=S)Nc2cc(OC)ccc2OC)CC1	5.2	n	n	n	n	n
NCC(=O)NCC(=O)OCc1ccccc1	7.5	n	n	n	n	n
Cc1ccnc(NC(=O)C2(c3cccs3)CCOCC2)c1	5.3	n	n	n	n	n
SMILES	GPR151 ag	TEAD-YAP block	MITF inh	FBW7 activator	GPR151 confirm	GPR119 ag
Cc1ccc(C)c(OC2=NS(=O)(=O)c3cc([N+](=O)[O-])ccc32)c1	n	n	n	n	x	x
O=C(NCc1ccncc1)c1ccc(OC2CCN(C3CCSC3)CC2)cc1 (stereo not drawn)	9.7	n	n	n	n	n
Cc1nn(-c2ccccc2)c(Cl)c1/C=N\O	5.1	n	n	n	n	n
CCc1c(C)sc(NC(=S)NCc2ccc(S(N)(=O)=O)cc2)c1C(=O)OC	6.3	n	n	n	n	n
Clc1ccc(C(Cn2ccnc2)OCc2c(Cl)cccc2Cl)c(Cl)c1 (stereo not drawn)	10.2	x	n	n	n	n
CC[C@@H](C(=O)C(C)[C@@H](O)[C@H](C)CCc1ccc(C)c(O)c1C(=O)O)C1OC(CC)(C2CC[C@](O)(CC)[C@H](C)O2)C[C@@H]1C (stereo partly drawn)	13!	n	n	n	n	51
CN(C)CCN(Cc1ccccc1)Cc1ccccc1O	n	n	n	n	x	x
O=C(Nc1nc(-c2ccc(I)cc2)cs1)C1CC1	5.9	n	n	n	n	n
